# From PubChem BioAssay (NCI)
# The panel holds about 83,000 compounds, 20% with a hit somewhere; the sample as a whole holds those more often.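 Assay: single dose, 48 h. Readout: percent growth (0 = no net growth; negative = cell death). Active: <10.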 Unmarked numbers belong to inactive results. The source made the active and inactive calls.
# Test system: SNB-19 CNS
# Assay: NCI-60 one-dose screen, 48 h (100 = growth as untreated, 0 = no growth, -100 = all killed)
# Conditions: 10 µM
row,Structure (SMILES),growth
1,NC1=CC(=O)C(=O)c2cccnc21,66.5%
2,Cc1cn(-c2cc(F)cc(NC(=O)c3ccc(C)c(Nc4nccc(-c5cccnc5)n4)c3)c2)cn1,6.01% (active)
3,C/C(=C/CCC(C)[C@@H]1CC[C@]2(C)C3=C(CC[C@@]12C)[C@@]1(C)CCC(=O)C(C)(C)[C@@H]1CC3)C(=O)O (some centres undefined),-78.1% (active)
4,CCOC(=O)CN(c1sc(C)c(C)c1C(=O)OCC)S(=O)(=O)c1ccc(C)cc1,86.6%
5,Cc1c2c[n+](C(C)C)ccc2c(C)c2c1[nH]c1ccccc12,4.83% (active)
6,CC(C)C1=C(O)C2=C(C(=O)C1=O)[C@@]1(C)CCCC(C)(C)[C@@H]1CC2,53.4%
7,CN(C)CCC1(c2ccccc2)CCN(C)C1=O (centres undefined),105%
8,COc1ccc(/C(C#N)=C/c2ccccc2OC)cc1,51.9%
9,COc1cc2c(cc1NC(=O)C(Cl)Cl)-c1ccc(NC(=O)C(Cl)Cl)cc1C2,3.35% (active)
10,Cn1c2ccccc2c2c3[nH][nH]c(=O)c3c3c4ccccc4[nH]c3c21,32.5%
11,COc1ccc(-c2nn(-c3cccc(Cl)c3)cc2-c2cc(-c3ccccc3)nc(N)n2)cc1,75.2%
12,COc1ccc(C(=O)c2ccccc2CN2C(=O)c3ccccc3C2=O)cc1,99.6%
13,COc1ccc(-c2nn(-c3cccc(Cl)c3)cc2-c2nc(N)[nH]c(=O)c2C#N)cc1,60.3%
14,O=C1/C=C/[C@@H](O)[C@@H]2C[C@@H](O)C[C@H]2/C=C/CCC[C@H](C(F)(F)F)O1,65.6%
